Rows were chosen to be rich in hits. Some 2.2% of all compounds tested hit in one or more screens of this group.
PvdQ acylase = P. aeruginosa PvdQ acylase inhibitors, primary screen, biochemical, fluorescence, plate reader and imaging, single point; PvdQ acylase [Pseudomonas aeruginosa LESB58]; purified PvdQ acylase; inhibition, % at 10 µM; 0.063% of 340,000 active; AID 488965, 2010; in the data active = inhibition above about 30%, passing the limit was not always enough; inconclusive = no clear call, values can overlap the other calls;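 also: 0% = vehicle neutral wells and 100% = reference inhibitor wells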
PGC1a acetyl inh = inhibitors of PGC1a acetylation signal, primary screen, cell-based, U2OS, AlphaScreen, inhibitor mode; AlphaScreen anti-acetyl-lysine; with virally co-expressed GCN5 acetyltransferase; inhibition, % at 15.6 µM; 0.17% of 350,000 active; AID 651687, 2012;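 active = every replicate shows inhibition of at least 40%; inconclusive = mean inhibition at least 40% but some replicate below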;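 also: 0% = neutral control wells and 100% = positive control wells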
miR122 inh = miR-122 Renilla sensor signal increase in Huh7, primary screen, miR-122 inhibitor project, cell-based, single point, plate reader; 0.3% of 340,000 active; activation (reporter increase), % at 12.5 µM; Huh7 miR-122 Renilla luciferase sensor, 48 h; neutral wells = 0, positive control = 100;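 active = mean replicate activation score at least 90 and every replicate individually at or above 90; inconclusive = only one of the two criteria met; inactive = neither criterion met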;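 also: higher luciferase means less miR-122 activity so hits act as miR-122 inhibitors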
C2C12 statin = suppressors of statin myotoxicity in C2C12 myotubes, primary screen, cell-based, single point, plate reader | C2C12 myotubes + simvastatin, ATP luminescence, 48 h; scaled: DMSO 0, geranylgeraniol control 100 | rescue of ATP level, % at 7.49 µM | 0.78% of 330,000 active | AID 602340, 2012;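 active = mean ATP rescue above about 67%, or every replicate alone reaching that limit, limit read from the data, passing the limit was not always enough; inconclusive = no clear call, values can overlap the other calls; inactive = mean under the limit and some replicate under it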;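 also: myotubes were challenged with 10 µM simvastatin during compound exposure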
DENV2 CPE rescue = inhibitors of DENV2 cytopathic effect, primary screen, cell-based, plate reader, single concentration | DENV2-infected cells, cytopathic effect rescue | 1.7% of 350,000 active | CPE inhibition, % at 9.99 µM; in the data active = CPE inhibition above about 20%, passing the limit was not always enough; inconclusive = no clear call, values can overlap the other calls; tested in BHK-21 cells;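 also: 0% = median of neutral control wells and 100% = median of positive control wells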
The depositor's hits bear a star; ? = inconclusive; / = no result given; ! = not confirmed by another sample; [ ] = another dose, or the depositor's remark.

SMILES | PvdQ acylase | PGC1a acetyl inh | miR122 inh | C2C12 statin | DENV2 CPE rescue
C[C@@H]1CN([C@@H](C)CO)C(=O)c2cc(C#CCN(C)C)cnc2O[C@@H]1CN(C)C(=O)Nc1cc(F)ccc1F | / | -2 | -1[16.7 µM] | 1 | -3
CN1C(=O)CC(N2CCN(c3ccccc3)CC2)C1=O (centres undefined) | -19 | 7 | -3 | 138* | /
NC(=O)CC(NC(=O)c1ccc(Br)cc1)c1ccc(NCCc2ccc(F)cc2)c([N+](=O)[O-])c1 (centres undefined) | -11 | / | 8 | -40 | 1
O=C(C[C@@H]1CC[C@@H]2[C@H](COC[C@@H](O)CN2Cc2ccccc2)O1)NCc1ccccc1Cl | / | -8 | 2[16.7 µM] | 21 | 33*
O=C(NCc1ccc(F)cc1)[C@H]1[C@H](CO)[C@H]2Cn3c(cccc3=O)[C@@H]1N2CC1CCCC1 | / | / | / | -3 | 43*
CNCC(C)COc1ccccc1OCc1ccccc1 (centres undefined) | 27 | / | / | / | 64*
Cc1cc(C(=O)Nc2cccc3c2O[C@H](CN(C)C(=O)Nc2ccccc2)[C@H](C)CN([C@@H](C)CO)C3=O)n(C)n1 | / | 5 | 5[16.7 µM] | -6 | -1
COc1ccc(CNC(=O)CCS(=O)(=O)c2ccc3c(c2)NC(=O)CS3)cc1 | -5 | 3 | 0 | -1 | 35*
Cc1c(CCC(=O)NCCCN2CCCC2=O)c(=O)oc2c(C)c(O)ccc12 | -18 | -3 | 3 | 14 | ?
O=S(=O)(c1ccc(F)cc1)N1CC[C@@H]2[C@H]1c1cc(-c3ccc(F)cc3)ccc1N[C@@H]2CO | / | 1 | -12[16.7 µM] | 33 | 86*
C[C@@H](NC(=O)C[C@H]1CC[C@@H]2[C@H](COC[C@H](O)CN2C)O1)c1ccccc1 | / | -9 | 4[16.7 µM] | -5 | -4
OCCC1CN(Cc2cnc(-c3ccc(Cl)cc3)nc2)CCN1C1CCCCC1 (centres undefined) | 1 | / | / | / | 50*
O=C(C[C@H]1C=C[C@H](NC(=O)Nc2ccc(F)cc2)[C@H](CO)O1)NCCN1CCCC1 | / | 10 | -9[16.7 µM] | 4 | -1
CC1(Cc2ccc3c(c2)OCO3)C(=O)Nc2ccc(-c3cccc(C(F)(F)F)c3)cc21 (centres undefined) | / | -7 | -1 | 12 | -10
CCOc1ccc(CCN2C(=S)N([C@@H](Cc3ccc(O)cc3)CN3CCC[C@@H]3CN3C(=S)NC[C@@H]3CC(C)C)C[C@@H]2CC(C)C)cc1 | / | 3 | -2 | -8 | 22*
CCCNC(=O)N1[C@H](CO)[C@@H]2c3ccccc3N(C(=O)Nc3ccccc3)C[C@@H]21 | / | 9 | -10[16.7 µM] | 5 | /
Cc1ccc(S(=O)(=O)N(C)C)cc1NC(=O)COc1ccc(-c2nnco2)cc1 | -3 | 2 | -6 | -8 | 12
CC(C)C1Cc2[nH]c(=S)[nH]c(=O)c2C(c2ccc(Cl)cc2)O1 (centres undefined) | / | -35 | -2 | 6 | -6
CC(C)C#Cc1ccc([C@@H]2[C@@H](CO)N3C(=O)CN(C(=O)Cc4ccccc4)C[C@H]23)cc1 | / | 5 | / | / | 0
CCN(c1ccccc1)S(=O)(=O)c1ccc(OC)c(NC(=O)C2CCC2)c1 | 1 | -16 | 44 | -10 | 68*
CCO[C@@H]1OC(C(=O)NCc2nc3ccccc3[nH]2)=C[C@H](c2coc3ccccc3c2=O)[C@H]1CCCO | 2 | -3 | 1 | 14 | 50*
Cc1ccc2nc(-c3ccc(-c4cccc(Cl)c4)cc3)c(NCc3ccccc3)n2c1 | -2 | -18 | 17 | 85* | 4
C[C@H]1CN([C@@H](C)CO)S(=O)(=O)c2ccc(C#CCN(C)C)cc2O[C@@H]1CN(C)Cc1ccc2c(c1)OCO2 | / | -54 | 104*[16.7 µM] | -54 | -19
COc1cccc(-c2ccc([C@H]3[C@@H](CO)N4CCCCN(C(=O)c5ccc(F)cc5)C[C@H]34)cc2)c1 | / | -22 | 1[16.7 µM] | 41 | 43*
C[C@H](CO)N1C[C@H](C)[C@H](CN(C)Cc2ccc(Oc3ccccc3)cc2)Oc2ccc(NC(=O)CCCN(C)C)cc2CC1=O | / | -6 | -8[16.7 µM] | -3 | -10
SMILES | PvdQ acylase | PGC1a acetyl inh | miR122 inh | C2C12 statin | DENV2 CPE rescue
CC(=O)Nc1sc2c(c1-c1nc3ccccc3s1)CN(C(C)C)CC2 | 10 | 52* | -4 | -217 | 3
Cc1ccc2c(CC(=O)OC(C)C(=O)Nc3ncc(Cl)cc3Cl)coc2c1 (centres undefined) | -12 | 8 | 6 | / | 79*
C/C=C/c1ccc([C@H]2[C@@H](CO)N(C(=O)c3cnccn3)C23CN(C(=O)C2CC2)C3)cc1 | / | / | / | / | 0
CO[C@@H]1CN(C)C(=O)c2ccc(NC(=O)Nc3cc(F)ccc3F)cc2OC[C@@H](C)N(C(=O)c2ccccn2)C[C@H]1C | / | -2 | / | 8 | 87*
O=C(c1cccnc1)N1CC2(C1)[C@H](c1ccccc1)[C@@H](CO)N2Cc1cccnc1 | / | / | / | / | -5
CN1CCN(C2=Cc3ccccc3Sc3cc(F)ccc32)CC1 | -9 | -13 | -2 | 110* | /
COC(=O)c1sc(N)c(C(=O)OC)c1CSc1nnc(-c2ccccc2Cl)n1C | 7 | -4 | 104* | 49 | /
CCCCC[C@H]1CN(CCCC)C(=O)[C@@H]1CC(=O)NCc1ccc(OC)cc1 | -7 | -8 | -4 | 9 | ?
O=C(c1ccccn1)N1C[C@H]2[C@@H](c3ccccc31)[C@H](CO)N2C(=O)C1CC1 | / | -7 | 0[16.7 µM] | -9 | -11
Cn1c(SCC(=O)Nc2ccccc2F)nnc1-c1cccnc1 | -8 | 0 | -4 | -6 | -3
CCN(C[C@@H]1[C@@H](c2ccccc2)[C@H](CO)N1S(C)(=O)=O)C(=O)C1CC1 | / | 8 | -25[16.7 µM] | 2 | 10
C[C@H]1CN([C@@H](C)CO)C(=O)Cc2cc(NC(=O)Nc3ccc(C(F)(F)F)cc3)ccc2O[C@H]1CN(C)C(=O)Nc1ccc(F)cc1 | / | 0 | 1[16.7 µM] | 83* | 5
COc1ccc2[nH]c(=O)c(CN(C)C(=O)COc3ccccc3)cc2c1 | -7 | -4 | 0 | 72* | /
